Holding throughout (test): NCI-60 one-dose screen, 48 h (100 = growth as untreated, 0 = no growth, -100 = all killed)
Common to all, as to conditions: 10 µM unless noted

For test [1], the system named is HCT-15 colon.
The test system of test [2] is HT29 colon.
The subject of test [3] is SNB-75 CNS.
The test system of test [4] is SNB-19 CNS.
The subject of test [5] is U251 CNS.
For test [6], the system named is PC-3 prostate.
Test [7] relates to SK-MEL-5 melanoma.
Test [8] relates to UACC-62 melanoma.
The test system of test [9] is SK-MEL-28 melanoma.
Test [10] deals with SK-MEL-2 melanoma.
In test [11] the test system is EKVX NSCLC.
The subject of test [12] is SN12C renal.
For test [13], the system named is UO-31 renal.
In test [14] the test system is TK-10 renal.
Test [15] has as its system ACHN renal.
In test [16] the test system is CAKI-1 renal.
The test system of test [17] is A498 renal.
For test [18], the system named is CCRF-CEM leukemia.
For test [19], the system named is MOLT-4 leukemia.

The panel holds about 83,000 compounds, 20% with a hit somewhere; the sample as a whole holds those more often.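 Treatment: one concentration, 48 hours, 96-well format. Scoring: percent growth, with anything below 10 considered active.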 Values without a mark were called inactive. The source made the active and inactive calls.

Regarding `N#Cc1c(-c2ccc(Br)cc2)nc2n[nH]c(-c3ccc(Br)cc3)c2c1-c1ccc(C(F)(F)F)cc1`, the growth in test [1] was 5.75% (active); in test [2] it was 20.6%; in test [3], -3.08% (active); in test [4] it was 20.5%; in [5], 20.7%; in [6], 14.5%. Besides, the growth in test [7] was 14.3%; in [8] it was 0.103% (active); in [9] it was 49.5%; in test [10], -37.7% (active); in test [11], 5.95% (active); in test [12] it was 19.2%. The growth in test [13] is 11.9%; in test [14], 70%; in [15], 13.1%; in test [16], 2.69% (active); in test [17], 92.3%; in [18], 13.9%. For the same compound, the growth in [19] is 4.06% (active).
Turning to `COc1cc(/C=C/C(=O)c2nnn(-c3ccc(Cl)cc3)c2C)cc(OC)c1OC`, the growth was 12.4% in test [1]; 15.5% in [2]; 22.5% in [3]; 60.3% in test [4]; 17.3% in test [5]; 30.6% in test [6]. In addition, the growth in test [7] is 21.5%; in test [8] it was 28.7%; in test [9], 46.9%; in [10], 51.3%; in test [11], 10.1%; in test [12] it was 15.5%. Moreover, the growth was 54% in test [13]; 86.7% in [14]; 42.4% in [15]; 43.2% in test [16]; 132% in test [17]; -19.2% (active) in test [18]. Besides, in test [19], the growth was -10.7% (active).
`COc1ccc(C(=O)/C=C/c2ccc(OCc3ccccc3)c(OC)c2)cc1OC`: the growth in test [1] is 9.77% (active); in [2], 15.1%; in test [3], -15.9% (active); in [4], 14.4%; in [5], 10.1%; in test [6], 37%. For the same compound, the growth was 34.9% in [7]; 29% in test [8]; 70.4% in [9]; 72.7% in [10]; 80.4% in test [11]; 1.82% (active) in test [12]. Further, the growth in test [13] was 31.4%; in test [14], 62.7%; in test [15], 38.3%; in test [16] it was 38.8%; in test [17], 102%; in test [18] it was 9.36% (active). Also, the growth in test [19] was 9.48% (active).
Turning to `CC1CCCCN1CCCNC(=O)N/C(N)=N/c1nc2ccccc2s1` (stereo not drawn), the growth in [1] is -13.6% (active); in test [2], 3.14% (active); in [3], 4.11% (active); in [4] it was 61.5%; in [5] it was 40.8%; in test [6], 31.6%. The growth in test [7] was -96.7% (active); in [8] it was -84.2% (active); in test [9], -97% (active); in [10], 41.3%; in [11] it was 46.1%; in test [12], 40.9%. Besides, the growth in test [13] is 24.4%; in test [14], 70.1%; in test [15], 42.5%; in test [16] it was 24.6%; in [17], 104%; in test [18], 26.8%. In addition, the growth in test [19] was 16.4%.
As for `COc1ccc2oc3c4[nH]c5ccccc5c4c4c(c3c2c1)C(=O)N(C(=O)OC(C)(C)C)C4=O`, the growth was -23.2% (active) in test [1]; -32% (active) in test [2]; -3.78% (active) in test [3]; 11.8% in test [4]; 4.43% (active) in test [5]; -12.9% (active) in test [6]. The growth in test [7] was -99.3% (active); in test [8] it was -77.3% (active); in [9] it was -45.5% (active); in test [10], -46.8% (active); in test [11] it was -18.9% (active); in test [12], -19.3% (active). The growth was -12.8% (active) in test [13]; -11% (active) in [14]; -22.3% (active) in test [15]; -15.3% (active) in test [16]; -10.9% (active) in test [17]; 6.52% (active) in test [18]. Further, the growth in test [19] is -28.4% (active).
As for `C[C@H](Nc1nc(NCCc2ccccc2)nc2ccccc12)c1ccccc1`, the growth in test [1] is -91.2% (active); in test [2] it was -90.6% (active); in test [3], -44.6% (active); in [4], -75% (active); in test [5] it was -77.7% (active); in [6], -54.5% (active). Also, the growth in test [7] was -100% (active); in test [8] it was -95% (active); in test [9], -98.5% (active); in test [10], -92% (active); in test [11], -86.2% (active); in [12] it was -94.6% (active). Moreover, the growth was -95.9% (active) in test [13]; -93.6% (active) in test [14]; -97.2% (active) in test [15]; -85.9% (active) in test [16]; -69.5% (active) in [17]; -16.3% (active) in test [18]. Besides, the growth in test [19] is -60.3% (active).
As for `COc1cc(C2CC(c3cc(OC)c(OC)c(OC)c3)=NN2C(C)=O)ccc1OCc1ccc(F)cc1` (stereo not drawn), the growth in test [1] was 42.5%; in test [2], 28.1%; in test [3] it was 79.5%; in [4], 60.9%; in [5], 59.9%; in test [6], 27.7%. Moreover, the growth in [7] is 29.7%; in [8], 52%; in test [9], 73.2%; in test [10], 69.5%; in test [11] it was 59.4%; in test [12], 53.9%. The growth in [13] is 29.7%; in test [14] it was 50.5%; in [15], 59.2%; in [16] it was 53.2%; in test [17] it was 59.4%; in test [18] it was 59.9%. In test [19], the growth was 30.6%.

The record behind these values is PubChem BioAssay (NCI).
